SARS PLpro yeast = qHTS of Yeast-based Assay for SARS-CoV PLP; Potency, µM (series often up to 32.9 µM), without a hit: at the top dose activity, positive = growth rescue, usual class: activators; actives 0.19% (n = 330,000); S. cerevisiae expressing SARS-CoV PLpro, growth rescue; AID 485353, 2010; calls by dose curve; also: potency is read from the fitted curve at half-maximal effect; 0% is about no effect; nearly all actives have a fitted effect of over 55% in size
AmpC inh no detg = qHTS Inhibitors of AmpC Beta-Lactamase (assay without detergent); AmpC nitrocefin hydrolysis, absorbance 480 nm, 0.0001% Triton; Potency, µM (titrated, usually from 57.1 µM), inactives show at the top dose activity change, negative = inhibition, hits mostly inhibitors; AID 485341, 2010; actives 0.52% (n = 330,000); P00811;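 also: potency is read from the fitted curve at half-maximal effect; plate controls were no compound for no effect and no enzyme for full effect; nearly all actives have a fitted effect of over 20% in size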
Target sequence (P00811 whole entry, looked up): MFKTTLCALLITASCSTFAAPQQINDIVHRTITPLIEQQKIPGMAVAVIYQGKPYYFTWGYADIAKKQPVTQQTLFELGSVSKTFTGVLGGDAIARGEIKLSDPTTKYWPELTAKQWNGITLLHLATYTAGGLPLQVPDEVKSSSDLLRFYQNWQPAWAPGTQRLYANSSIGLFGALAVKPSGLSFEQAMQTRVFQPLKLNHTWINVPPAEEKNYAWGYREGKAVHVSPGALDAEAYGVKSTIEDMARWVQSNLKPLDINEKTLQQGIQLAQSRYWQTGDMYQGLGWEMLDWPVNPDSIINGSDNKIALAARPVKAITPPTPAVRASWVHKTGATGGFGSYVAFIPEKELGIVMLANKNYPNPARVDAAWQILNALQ
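20 mM phosphate pH 7.0 + 0.01% (detergent screen) or 0.0001% Triton X-100; 5.3 nM AmpC reagent; cpd preinc 15 min RT; nitrocefin (800 uM stock) to start; A480 q20 s × 4 min; Activity was normalised to no-enzyme and no-compound control wells.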
AmpC detergent = qHTS Inhibitors of AmpC Beta-Lactamase (assay with detergent) | AmpC hydrolysis of nitrocefin, absorbance 480 nm, 0.01% Triton | Potency, µM (highest dose often 114 µM), without a hit: top-dose activity change, negative = inhibition, actives largely listed as inhibitors | actives 0.041% (n = 370,000) | AID 485294, 2010;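 also: potency is read from the fitted curve at half-maximal effect; 0% = no-compound wells and -100% = no-enzyme wells; nearly all actives have a fitted effect of over 25% in size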
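AmpC (5.3 nM in the dispensed reagent) in 20 mM phosphate pH 7.0 with 0.01% (detergent screen) or 0.0001% Triton X-100 was preincubated with compounds for 15 min at room temperature. Nitrocefin was then added from an 800 uM solution, and hydrolysis was followed at 480 nm.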
Cycloheximide cs = Cycloheximide Counterscreen for Small Molecule Inhibitors of Shiga Toxin | cell reporter, cycloheximide protein synthesis inhibition counterscreen | max response, % | actives 12% (n = 300,000); in the data active = max response mostly above about 13%, no sharp cut-off; inactive = mostly below about 14%; also: read at 38.3 µM for the half of the compounds with a filed dose; 0% is about no effect
Shiga inhibitor = A qHTS for Small Molecule Inhibitors of Shiga Toxin. actives 9.2% (n = 290,000). AID 2315, 2010. Vero cells, Shiga toxin protein synthesis inhibition reporter. inhibition, % at 38.7 µM; in the data active = inhibition mostly above about 28%, no sharp cut-off; inactive = mostly below about 43%; also: 0% is about no effect
AMA1 RON2 block = qHTS for Inhibitors of AMA1-RON; Towards Development of Antimalarial Drug Lead: Primary Screen; Plasmodium falciparum AMA1 (3D7) - RON2 peptide interaction; actives 0.2% (n = 360,000); AlphaScreen AMA1-biotinylated RON2 peptide binding; Potency, µM (top dose mostly 58.2 µM), inactives show at the top dose activity change, negative = inhibition, most hits filed as inhibitors;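 also: potency is read from the fitted curve at half-maximal effect; 0% = vehicle wells and -100% = peptide control; nearly all actives have a fitted effect of over 45% in size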
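AMA1 (3D7) with his tag at 25 nM final met compounds first, then biotinylated RON2 peptide at 25 nM; detection used donor plus acceptor beads, 10 µg/mL apiece, read by AlphaScreen after 30 min at room temperature.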
* = called active by the depositor; ? = inconclusive; nt = not tested or not shown; [ ] = remark or other dose. Many of the other results were omitted from the sample, so hits are more common in it than they were. Unless noted, calls follow the shape of the dose curve; as a rule, active = well fitted curve in the direction sought with a large enough effect; inconclusive = small, poorly fitted or top-dose-only effect, or another doubt; inactive = no such curve, though single readings can be large; an effect the other way counts as inactive or inconclusive.

SMILES	SARS PLpro yeast	AmpC inh no detg	AmpC detergent	Cycloheximide cs	Shiga inhibitor	AMA1 RON2 block
Cc1cccc(NC(=O)Nc2cnccn2)c1C	2%	-11%	-4%	6	-11	5%
CC(C)Sc1nc(SCC(=O)O)c2c3c(sc2n1)COC(C)(C)C3	0%	-43%	10%	43*	54*	-2%
COc1ccc(Nc2nc(N)nc(CSc3nccc(C)n3)n2)cc1	1%	-23%	?	16*	76*	-9%
COc1cccc(-c2noc(COc3ccccc3Cl)n2)c1	nt	nt	1%	nt	nt	nt
CC1Cc2ccccc2N1C(=O)CN1C(=O)NC(C)(CCc2ccccc2)C1=O (stereo not drawn)	-1%	54%	4%	14*	-2	-5%
CCOC(=O)/C(=C\c1ccccc1)NC(=O)c1ccccc1	0%	3%	1%	19*	41	5%
COc1ccc(CNC(=O)CCCn2nc(C)c3sc4ccccc4c3c2=O)cc1OC	nt	nt	-11%	nt	nt	nt
Cc1ccccc1Nc1nc(N)nc(CSc2ccc(F)cc2)n1	-7%	-21%	2%	48*	112*	4%
Oc1ccccc1-c1nc2cnccn2c1Nc1ccc2c(c1)OCCO2	-10%	-22%	2%	30*	51*	?
CC(C)c1ccc(C(=O)NC2=NCCS2)cc1	-6%	-15%	-15%	53*	63*	50%
COc1ccc(CC(=O)Nc2ccc(-c3cn4ccc(C)cc4n3)cc2)cc1	-9%	-19%	?	16*	16	-5%
CC(=O)Nc1ccc(-c2cn3c(n2)SCC3)cc1	2%	-19%	-11%	32*	28	27%
COc1ccc(CN2CC(C(=O)NCc3ccccn3)CC2=O)cc1 (stereo not drawn)	0%	-11%	1%	-1	-2	-1%
COc1ccc(C(=O)NC2CCSc3ccccc32)cc1F (stereo not drawn)	-1%	-55%	-5%	13*	7	-3%
CC(C)C[C@@H](CN1CCCC1CN1C(=S)NC[C@@H]1Cc1ccc(O)cc1)N1C[C@H](Cc2ccccc2)N(CCc2ccccc2)C1=S (stereo partly drawn)	nt	nt	nt	nt	nt	27%
Cc1[nH]c2ccccc2c1C(=O)C(C)OC(=O)c1ccccc1NCCO (stereo not drawn)	-5%	28µM*	?	nt	nt	1%
COc1ccc(N2CC(NS(=O)(=O)c3cccs3)CC2=O)cc1OC (stereo not drawn)	3%	-3%	?	nt	nt	-2%
Cc1cc(C(=O)NC(C)c2ccc3c(c2)OCO3)cs1 (stereo not drawn)	1%	-16%	?	10	-14	-4%
O=C(NNc1ccc([N+](=O)[O-])cc1)c1ccccc1F	-4%	-37%	4%	25*	21	-6%
COc1cccc(Nc2nnc(SCC(=O)Nc3sccc3C(N)=O)s2)c1	0%	-44%	3%	10	41	35%
c1ccc(N2CC3CCc4ccccc4C3=N2)cc1 (stereo not drawn)	0%	-34%	-4%	39*	64*	135%
O=C1CCCC(O)=C1C(C#Cc1ccccc1)C1=C(O)CCCC1=O	2%	-5%	?	-1	3	0%
CC(=O)OCC(NC(=O)C(C)NC(=O)OC(C)(C)C)C1OC(n2cc(F)c(=O)[nH]c2=O)C(OC(C)=O)C1OC(C)=O (stereo not drawn)	nt	nt	nt	-4	-6	nt
O=C(/C=C/c1ccccc1)NC(=S)NNC(=O)c1ccco1	12%	-45%	-5%	20*	65*	-14%
Cc1cc(NC(=O)CSc2nc(CC(C)(C)C)nc3c2c(=O)n(C)c(=O)n3C)no1	6%	40µM*	-13%	-3	-1	3%
SMILES	SARS PLpro yeast	AmpC inh no detg	AmpC detergent	Cycloheximide cs	Shiga inhibitor	AMA1 RON2 block
Cc1ccccc1C(=O)c1cccn1CC(=O)NCc1ccco1	0%	-18%	-12%	-2	13	1%
COc1ccc(C(=O)Nc2ccc(NC(=O)c3ccccc3F)cn2)cc1	-6%	-14%	-3%	0	22	0%
CN(C)S(=O)(=O)c1cccc(NC(=O)c2ccc3nccnc3c2)c1	0%	-9%	8%	20*	44	8%
COc1ccc(OC)c(S(=O)(=O)n2cccn2)c1	-3%	-16%	?	2	31	1%
Cc1cccc(C)c1OCc1nnc(NC(=O)CSc2ccc(Cl)cc2)s1	-17%	-14%	8%	-4	-8	1%
COc1cccc(CNc2nc3ccccc3n2C)c1O	-3%	-24%	?	35*	nt	0%
Cc1ccc(CSc2nnc(C(F)(F)F)n2Cc2ccc(F)cc2)cc1	-1%	-11%	-10%	16*	21	26%
Cn1c(=O)[nH]c(=O)c2c1nc(Br)n2C/C=N/NC(=O)c1ccccc1	0%	-19%	-15%	39*	55*	12%
Cc1nc2c([nH]c3ccc(Br)cc32)s1	-23%	-21%	4%	15*	22*	-1%
COCCCn1c(=N)c(S(=O)(=O)c2ccccc2)cc2c(=O)n3cc(C)ccc3nc21	nt	nt	9%	nt	nt	nt
N#Cc1nc(-c2ccco2)oc1NCc1ccc(F)cc1	-17%	-27%	?	12	34	-9%
Cc1ccc(C)c2[nH]c(=O)c(CCNC(=O)Cc3cccs3)cc12	10%	-6%	-15%	-2	15	-7%
COc1cc(NC(=O)NC(C)(C(F)(F)F)C(F)(F)F)cc(OC)c1OC	3%	-14%	-2%	-2	-26	-4%
CCOC(CNC(=O)c1ccc2c(c1)ncn2-c1ccccc1OC)OCC	1%	77%	?	-2	-3	18%
NC(=O)C1CC(=O)N(c2ccc(OCc3ccccc3Cl)cc2)C1 (stereo not drawn)	0%	49%	1%	23*	25*	-13%
O=C(Nc1ccc(Cl)c(Cl)c1)c1ccc2c(c1)OCO2	-3%	-37%	4%	42*	98*	5%
O=C(Nc1ccncc1)c1cc(S(=O)(=O)N2CCCCC2)ccc1Cl	-5%	-35%	?	nt	nt	-2%
CC(O)[C@H]1CNCCN1CCc1cccc2ccccc12 (stereo partly drawn)	0%	-8%	-8%	nt	nt	9%
CCCc1nn(C)c(C(=O)Nc2ccc3ccccc3c2)c1Cl	-10%	-14%	?	49*	54*	8%
CCOC(=O)c1sc(NC(=O)c2ccco2)c(C#N)c1C	-1%	-16%	-4%	-4	-14	-10%

From PubChem
